SMARCA2 activ – increases SMARCA2 function in MMTV reporter cells; MG213 cells, MMTV-luciferase reporter, dexamethasone, overnight; activation, % at 9.1 µM; 1% of 370,000 active; AID 652017; in the data active = activation above about 7.8%;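 note: 0% = vehicle wells and 100% = reference activator wells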
bovine MsrA act – activates bovine MsrA enzyme. AID 602163. 0.3% of 360,000 active. activation, % at 10.6 µM. purified bovine MsrA, absorbance read-out; in the data active = activation above about 7.5%;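 note: 0% = vehicle and 100% = reference activator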
proKLK7 act – proKLK7 (human) activation, primary screen. P49862. purified proKLK7, EDANS-DABCYL substrate fluorescence; 100% is mature enzyme control, 0% vehicle. activation, % at 7 µM. 0.9% of 370,000 active;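 active = activation above the mean of all tested compounds plus 3 SD, computed per campaign excluding outliers beyond control limits, cut at about 13% in these data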
Target sequence (P49862 whole entry, looked up): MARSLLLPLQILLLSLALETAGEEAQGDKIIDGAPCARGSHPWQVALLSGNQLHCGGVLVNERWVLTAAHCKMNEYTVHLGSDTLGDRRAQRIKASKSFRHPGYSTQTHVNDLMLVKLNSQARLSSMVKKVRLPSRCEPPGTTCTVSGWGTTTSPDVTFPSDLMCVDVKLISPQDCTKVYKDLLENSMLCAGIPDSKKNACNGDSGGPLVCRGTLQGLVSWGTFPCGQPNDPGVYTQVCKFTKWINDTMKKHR
MsrA inh – inhibitors of bovine MsrA; purified bovine MsrA, absorbance read-out; inhibition, % at 15.5 µM; 0.75% of 360,000 active; AID 651718; in the data active = inhibition above about 4.5%;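 note: 0% = vehicle wells with enzyme and 100% = reference inhibitor wells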
proKLK7 act conf – proKLK7 activation, confirmation. shares compounds with proKLK7 act. purified proKLK7, EDANS-DABCYL substrate fluorescence; scaled: vehicle 0, mature enzyme 100. activation, % at 7 µM. 68% of 3,200 active. AID 686949;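 active = activation, as change over the incubation, above the mean of all tested compounds plus 3 SD, cut at about 13% in these data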
EDANS-DABCYL int – counter-screen for kallikrein-7 activators: EDANS-DABCYL optical interference. shares compounds with proKLK7 act. EDANS-DABCYL substrate fluorescence interference, no enzyme, 4 h; solvent 0%, active enzyme control 100%. activation, % at 7 µM. 80% of 3,200 active. AID 686952;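 active = activation above the all-compound mean plus 3 SD, ignoring values outside control-based bounds, cut at about 4.8% in these data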;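 note: value is the 4 h activation minus the activation read at time zero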
EDANS interf – EDANS fluorescence interference in dose response, no enzyme | EC50, µM | EDANS-DABCYL peptide fluorescence interference | 20% of 250 active | AID 720493 | shares compounds with proKLK7 act;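 active = compounds that raise the fluorescence signal in this interference counterscreen, with EC50 at or below 10 µM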;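 note: intact quenched peptide substrate alone read at 355 nm excitation and 520 nm emission; signal is fluorescence gain from T0 to T4 after four hours at room temperature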
* hit, by the source's call; i = inactive; / = no result given. Rows were chosen to be rich in hits. Some 2.8% of all compounds tested hit in one or more screens of this group.

SMILES	SMARCA2 activ	bovine MsrA act	proKLK7 act	MsrA inh	proKLK7 act conf	EDANS-DABCYL int	others
N#Cc1c(-c2cccnc2)c2c([nH]c1=O)-c1ccccc1OC2	-2	-3	72*	2	66*	71*
CCOc1ccccc1N=c1oc2cc(O)ccc2cc1C(=O)NCC1CCCO1 (stereo not given)	0	-6	88*	1	12	14*
CN1C(=O)/C(=C/c2cn(CC(=O)NCc3ccco3)c3ccccc23)NC1=S	-1	/	0	0	/	/
O=C(CCCc1ccccc1)Nc1ccccc1[N+](=O)[O-]	5	-2	0	0	/	/
O=C(Nc1cc(Cl)ccc1Oc1ccccc1)c1ccc(F)cc1	-3	-3	0	-1	/	/
CCOC(=O)NN1C(=O)c2ccccc2NC1c1cccs1 (stereo not given)	3	-13	14*	0	16*	15*
Cc1ccc(-n2c(=O)cc(N3CC(C)CC(C)C3)[nH]c2=O)cc1 (stereo not given)	-1	-3	0	-2	/	/
CCOCCCn1c(=NC(=O)c2ccco2)c(C(=O)OCC)cc2c(=O)n3cccc(C)c3nc21	7.8*	-2	39*	0	23*	9.2*	EDANS interf=i
CCc1nnc(NC(=O)CSc2nc(C)cc(C)c2C#N)s1	5	3	14*	1	82*	80*
CN(Cc1ccccc1)C(=O)OCc1cn(Cc2ccccc2C(F)(F)F)nn1	0	/	0	/	/	/
CCOC(=O)c1cc(-c2ccc(Cl)cc2)nc2c1c(C)nn2CCC#N	1	-2	-5	0	/	/
O=C1Nc2ccc(S(=O)(=O)NCc3ccccn3)c3cccc1c23	-5	-3	16*	2	72*	72*
CCOC(=O)[C@]12CCCC3=C1N(CCC3)C(=O)[C@@H](CC(=O)NCCCOC)C2	1	/	0	/	/	/
Cc1ccccc1-c1cccc2[nH]c3c(c12)CCN1C(=O)[C@H]2[C@H](C)ON(C)[C@H]2C[C@@H]31	1	/	-34	-1	/	/
O=C(Oc1ccc2c3c(c(=O)oc2c1)CCCC3)c1ccco1	0	-2	295*	2	639*	631*
Cc1ccc([N+](=O)[O-])cc1S(=O)(=O)Nc1ccc(C(=O)N2CCN(C(=O)c3ccco3)CC2)cc1	0	-4	-1	-1	/	/
CCN(CC)CCCNC(=O)c1cc2c(-c3cccc(OC)c3)nn(C)c2s1	5	-2	11	1	/	/
CCOC(=O)CC(=O)CSc1nc(-c2cccnc2)cc(C)c1C#N	0	-3	34*	1	116*	123*
CC1=CC(c2ccccc2)n2nc(N3C(=O)c4ccccc4C3=O)nc2N1 (stereo not given)	-1	-2	17*	0	8	8.0*
CCCNC(=O)COC(=O)c1cc(-c2ccc(OC)cc2)nc2ccccc12	3	-2	52*	0	-71	-60
Nc1cc(Cl)ccc1C(=O)OCC(=O)NC1CCS(=O)(=O)C1 (stereo not given)	-2	-3	2	2	/	/
COC(=O)c1ccc(C(=O)OC)c(NC(=O)/C=C/C(=O)O)c1	-2	-3	16*	-1	1	2
C[C@H](CO)N1C[C@H](C)[C@H](CN(C)C(=O)C2CC2)OCc2cnnn2CCCC1=O	-3	-5	0	1	/	/
CCN(CC)CCNC(=O)c1cc(-c2ccco2)nc2ccccc12	4	-1	60*	1	57*	73*
Cc1cc(C)n2nc(C(=O)OCC(=O)c3ccc(F)cc3)nc2n1	3	-2	0	0	/	/
SMILES	SMARCA2 activ	bovine MsrA act	proKLK7 act	MsrA inh	proKLK7 act conf	EDANS-DABCYL int	others
O=c1oc2cc(O)ccc2c2c1CCCC2	0	-4	58*	1	60*	70*
CC(C)n1c(=NC(=O)c2ccco2)c(C#N)cc2c(=O)n3ccccc3cc21	6	0	45*	1	22*	19*
COC(=O)[C@H](Cc1ccccc1)NC(=O)[C@H]1C[C@@]2(N3CCCC3)c3ccccc3N(C(=O)OC(C)(C)C)[C@H]2N1C(=O)OC(C)(C)C	1	/	0	/	/	/
CCC(C)NC(=O)CSc1nc2c(sc(=S)n2-c2cc(Cl)ccc2OC)c(=O)[nH]1 (stereo not given)	0	0	0	2	/	/
Cc1ccc(-c2cc(NC(=O)Cc3c[nH]c4ccccc34)ccc2N(C)c2cccnc2)cc1	1	/	0	1	/	/
O=C(NNC(=O)c1cc(-c2ccco2)nc2ccccc12)c1ccccc1	1	-5	141*	3	51*	70*
CCOc1ccccc1-c1cnc(NC)cn1	-2	-6	15*	1	31*	28*
COC(=O)c1ccc(N2C(c3cc(OC)cc(OC)c3)=Cc3ccc(-c4cccnc4)cc3C2CC(=O)C2CC2)cc1 (stereo not given)	4	-5	62*	2	29*	-10	EDANS interf=>70
CC(=O)Nc1cc2c(cc1Cl)-c1ccccc1C2	4	-1	0	0	/	/
COc1cc(OC)cc(C2=Cc3ccccc3C(CC(=O)c3ccco3)N2c2ccc(-c3cccnc3)cc2)c1 (stereo not given)	-1	-3	-6	3	/	/
N=c1c(C(=O)NCC2CCCO2)cc2c(=O)n3ccccc3nc2n1Cc1ccco1 (stereo not given)	0	-2	15*	1	41*	38*
CN1CCN(Cc2c(O)ccc3c(-c4ccccc4)cc(=O)oc23)CC1	-1	-3	17*	1	5	4
O=C(CC1S/C(=N/N=C/c2cccs2)NC1=O)Nc1ccc(Cl)cc1 (stereo not given)	-2	-4	0	1	/	/
CCC(=O)/C=C1\Sc2ccc(OC)cc2N1CCO	-1	-1	0	4	/	/
O=C(Nc1ccc(Nc2cccnc2)cc1)c1c[nH]c2ccccc12	1	/	0	1	/	/
Cc1cc(C)cc(Cn2cc(CN3CC(N4CCN(C)CC4)CS3(=O)=O)nn2)c1 (stereo not given)	-3	-6	-1	1	/	/
FC(F)(F)c1ccc2c(c1)NCC1CCCN21 (stereo not given)	-2	-15	68*	1	46*	47*
N#Cc1ccc(Oc2cccc3cccnc23)c([N+](=O)[O-])c1	1	-9	-4	0	/	/

Screening data deposited in PubChem by The Scripps Research Institute Molecular Screening Center.
